Measured values reported in PubChem BioAssay AID720664 (National Center for Advancing Translational Sciences (NCATS), 2013).
Results filed as inconclusive are left out. Unmarked numbers belong to inactive results. Calls of active or inactive are those of the source. The call rests on the fitted dose curve; in most records, active means well fitted inhibition curve with a large enough effect; inconclusive means small, poorly fitted or top-dose-only effect; inactive means flat fitted curve, though single readings scatter.

Biological target: Galactokinase (Homo sapiens) (UniProt P51570)
Assay: qHTS for Inhibitors of Human Galactokinase (GALK): SAR round 3
Conditions: ADP detection luminescence, 1 h; series mostly up to 57.5 µM; activity change, negative = inhibition: at the top concentration
Source text: Inherited deficiency of galactose-1-phosphate uridyltransferase (GALT) can result in a potentially lethal disorder called Classic Galactosemia (OMIM 230400). Several lines of evidence indicate that an elevated level of galactose-1-phosphate (gal-1-p), the product of galactokinase (GALK), is a major, if not sole, pathogenic mechanism in patients with classic galactosemia. Therefore, finding inhibitors of GALK is a potential novel therapy for this inherent metabolic disease and is the long term goal of this project. Active compounds observed in the qHTS GALK assay (AID: 1868) were cherry picked and re-screened for validation. GALK (provided by Kent Lai) was assayed using ATP and D-(+)-Galactose (Sigma-Aldrich cat# G0750) as substrates. Promega ADP-Glo technology was used to detect the ADP product formed after the kinase reaction. Kinase reactions with and without GALK were used as negative and positive controls together with Protein Tyrosine Phosphatase CD45 inhibitor (EMD Bioscience cat# 540215) which is shown to inhibit GALK activity. Decrease in activity corresponds to inhibition of the enzyme, the desired outcome for this assay. NIH Molecular Libraries Probe Production Network [MLPCN] NIH Chemical Genomics Center [NCGC] Grant: MH085689-01 PI Name: Kent Lai, University of Utah
Three uL/well of ATP-buffer solution (35 uM ATP, 20mM HEPES pH8.0, 5 mM MgCl2, 60 mM NaCl, 1 mM DTT, 0.01% BSA final concentration) was dispensed into 1536-well, assay plates (Greiner, solid white medium-binding plates) with Aurora Discovery BioRAPTR Flying Reagent Dispenser (FRD; Beckton-Dickenson). Compound and control solution (23 nL) was transferred to the assay plate using the Kalypsys 1536-pin tool apparatus. One uL/well GALK-galactose solution (5 nM GALK, 100 uM galactose, 20 mM HEPES pH8.0, 5 mM MgCl2, 60 mM NaCl, 1 mM DTT, 0.01% BSA final concentration) was then added using the FRD yielding a total kinase reaction volume of 4 uL/ well. After 1 hour of room temperature incubation, 4 uL Kinase-Glo Plus reagent was added for a final assay volume of 8 uL/well. Luminescence was detected with the ViewLux plate reader (Perkin Elmer, Waltham, MA) after 2 min incubation using a 1 sec exposure time and 2x binning.

Galactokinase (Homo sapiens), sequence (P51570 whole entry, looked up): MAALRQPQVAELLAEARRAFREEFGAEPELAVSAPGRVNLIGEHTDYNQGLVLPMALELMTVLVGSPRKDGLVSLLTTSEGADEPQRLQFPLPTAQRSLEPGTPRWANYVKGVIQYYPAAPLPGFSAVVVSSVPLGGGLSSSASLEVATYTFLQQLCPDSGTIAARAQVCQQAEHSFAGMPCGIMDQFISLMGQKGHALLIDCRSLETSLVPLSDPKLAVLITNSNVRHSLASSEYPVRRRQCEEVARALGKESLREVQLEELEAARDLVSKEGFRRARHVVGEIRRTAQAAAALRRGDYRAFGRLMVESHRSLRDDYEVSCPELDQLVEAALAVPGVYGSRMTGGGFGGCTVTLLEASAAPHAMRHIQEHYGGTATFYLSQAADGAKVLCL

SMILES	activity change, negative = inhibition [%]	Potency
O=C1CCCC2=C1C(c1[nH]ncc1Cl)N=C(Nc1nc3ccccc3s1)N2 (stereo not given)	-4.86	
O=C1CCCC2=C1C(c1c(Cl)cccc1Cl)N=C(Nc1nc3ccccc3o1)N2 (stereo not given)	-16.4	
O=C1CCCC2N=C(Nc3nc4ccccc4o3)CC(c3ccccc3Cl)C12 (stereo not given)	3.86	
Cc1ccc2oc(NC3=NC(c4[nH]ncc4Cl)C4=C(CCCC4=O)N3)nc2c1 (stereo not given)	0.986	
O=C1CCCC2=C1C(c1[nH]ncc1Cl)N=C(Nc1ccn[nH]1)N2 (stereo not given)	3.24	
O=C1CCCC2=C1C(c1[nH]ncc1Cl)NC(=NCc1ncc[nH]1)N2 (stereo not given)	1.65	
O=C1CCCC2=C1C(c1[nH]ncc1Cl)N=C(Nc1nc3cccc(Cl)c3o1)N2 (stereo not given)	4.36	
O=C1CC(c2ccccc2)CC2=C1C1(CCCC1)N=C(Nc1nc3ccccc3o1)N2 (stereo not given)	-1.13	
Cc1nc(C2=NC(c3ccccc3Cl)C3=C(CCCC3=O)N2)cs1 (stereo not given)	2.05	
O=C1CCCC2=C1C(c1[nH]ncc1Cl)NC(=NCc1ccccc1)N2 (stereo not given)	1.45	
COc1cccc2nc(Nc3nc4ccccc4o3)nc(-c3ccccc3Cl)c12	-7.85	
COC(=O)c1ccccc1NC(=O)c1ccccc1OC(F)F	0.981	
COc1ccc(C2N=C(Nc3nc4ccccc4o3)NC3=C2C(=O)CCC3)cc1 (stereo not given)	-7.29	
O=C(Nc1nnc(S(=O)(=O)N2CCOCC2)s1)c1cccc(Br)c1	-11.9	
CC1=C(C(=O)c2ccccc2)C(c2ccccc2Cl)N=C(Nc2nc3ccccc3o2)N1 (stereo not given)	-4.91	
Cc1ccc2oc(NC3=NC(c4ccccc4Cl)C4=C(CCCC4=O)N3)nc2c1 (stereo not given)		6.11 µM (active)
O=C1CCCC2=C1C(c1cccc(C(F)(F)F)c1)N=C(Nc1nc3ccccc3o1)N2 (stereo not given)	-8.12	
CC(C)c1nc(Nc2nc3ccccc3o2)nc2c1CCCC2	-2.24	
Cc1nc(Nc2nc3ccccc3o2)nc(-c2ccccc2Br)c1C(=O)NCc1ccccc1	2.91	
O=C1CCCC2=C1C(c1[nH]ncc1Cl)N=C(Nc1nc3c(Br)cccc3o1)N2 (stereo not given)	-4.45	

SMILES	activity change, negative = inhibition [%]	Potency
O=C1CCCC2=C1C1(CCCC1)N=C(Nc1nc3cc4ccccc4cc3o1)N2	1.6	
CN(C)c1ccc(C2N=C(Nc3nc4ccccc4o3)NC3=C2C(=O)CCC3)cc1 (stereo not given)	-0.254	
Cn1cccc1CN=C1NC2=C(C(=O)CCC2)C(c2[nH]ncc2Cl)N1 (stereo not given)	-1.27	
Cn1c(NC2=NC3(CCCC3)C3=C(CCCC3=O)N2)nc2ccccc21	3.5	
CN1C(=O)NC(c2ccccc2Cl)C2=C1CCCC2=O (stereo not given)	-7.27	
CN(Cc1ccccc1)C(=O)C1CCN(Cc2cccc3ccccc23)CC1	1.16	
O=C1CCCC2=C1C(c1[nH]ncc1Cl)N=C(Nc1cccnc1)N2 (stereo not given)	0.256	
Cc1ccc(C2N=C(Nc3nc4ccccc4o3)NC3=C2C(=O)CCC3)cc1 (stereo not given)	-4.94	
O=C1CCCC2=C1C(c1[nH]ncc1Cl)N=C(Nc1ccccc1)N2 (stereo not given)	1.36	
CC1(C)CC(=O)C2=C(C1)NC(Nc1nc3ccccc3o1)=NC21CCCC1	-18.6	
O=C1CCCC2=C1C(c1ccncc1)N=C(Nc1nc3ccccc3o1)N2 (stereo not given)	-5.76	
COC(=O)c1ccc2nc(NC3=NC(c4[nH]ncc4Cl)C4=C(CCCC4=O)N3)oc2c1 (stereo not given)	-1.92	
O=C1CCCC2=C1C(c1ccccc1Br)N=C(Nc1nc3ccccc3o1)N2 (stereo not given)		6.11 µM (active)
O=C1CCCC2=C1C(c1ccncc1Cl)N=C(Nc1nc3ccccc3o1)N2 (stereo not given)		19.3 µM (active)
Cc1nc(Nc2nc3ccccc3o2)nc2c1CCCC2	-1.21	
O=C1CCCC2=C1C(c1cccnc1Br)N=C(Nc1nc3ccccc3o1)N2 (stereo not given)	-21.8	
Cc1ccc(C2N=C(Nc3nc4ccccc4o3)NC3=C2C(=O)CCC3)s1 (stereo not given)	-21.2	
O=C1CCCC2=C1C(c1[nH]ncc1Cl)NC(=NCCc1ccccc1)N2 (stereo not given)	0.974	
CC1=C(C(=O)NC2CCCC2)C(c2[nH]ncc2Cl)N=C(Nc2nc3ccccc3o2)N1 (stereo not given)	-7.46	
O=C1CCCC2=C1C(c1[nH]ncc1Cl)N=C(Nc1nc3cc(F)ccc3o1)N2 (stereo not given)	0.642	
